Measured values as given in ChEMBL document CHEMBL4513216, “Probing the Open Global Health Chemical Diversity Library for Multistage-Active Starting Points for Next-Generation Antimalarials” (ACS Infect Dis, 2020).
Hit rate of the full screen: of about 69,000 compounds, about 8,600 (12%) showed an effect of 50% or more. The list comes from a sample in which strong results are over-represented; it also holds similar structures and randomly drawn compounds.

Tested on: Plasmodium berghei
Assay: Screen against P. berghei liver stage (PbLuc), transformed with Luciferase, at 10uM
Type: functional, HepG2
Conditions: tested at 10 uM

Compound	INHIBITION [%]
CC1(C)CC(n2cc3nc(N4CCOCC4)[nH]cc-3c2=O)CC(C)(C)N1	60.1
O=C(CCSc1ccccc1)NCC1CCN(Cc2ccsc2)CC1	27.6
COc1ccc(NC(=O)CCN2CC=C(c3cnn(C)c3)CC2)cc1Cl	-37.2
Cc1cc(-c2ccc(=O)n(C3CCN(S(C)(=O)=O)CC3)n2)c(C)o1	-8.58
Cc1ccc2c(n1)N(CC1CC1)CCN(C(=O)c1ccncc1F)C2	-37.4
CCCC1c2ccccc2CCN1CCS(C)(=O)=O (stereo unspecified)	22.8
O=C(CSCCN1CCOCC1)N1CCCCCC1	44.1
COCc1nc2cc(NCc3ncc[nH]3)ccc2o1	-10.8
Cn1ccnc1C(=O)N[C@@H]1CN(Cc2ccoc2)[C@@H]2CCCO[C@@H]21	29.4
Cc1ccc(-c2cccc(N3CCC(NC4CCOCC4)CC3)c2)cc1	39.3
COc1ccc2c(C)c(C(=O)NC3CCOCC3)oc2c1	-104
CN(C)C(=O)N1Cc2nnn(C)c2C(COCC2CC2)C1 (stereo unspecified)	41.8
O=C(C1CCC2(CCN(CC3CCOCC3)CC2)O1)N1CCCC1 (stereo unspecified)	1.34
O=C(NCC(=O)N1CCCC1)c1nc(Cc2c(Cl)cccc2Cl)no1	-32.8
CC1(c2ccccc2)CCCN(Cc2cncn2C2CCCC2)C1 (stereo unspecified)	89.6
COCCNC(=O)C1CC(=O)N(c2n[nH]c3cccc(F)c23)C1 (stereo unspecified)	-23.7
CCCNC(=O)c1ccc(S(=O)(=O)NCC2(COC)CCCC2)cc1	89.7
Cc1ccc(-c2cn[nH]c2C2CCCN(c3cc(N)ncn3)C2)cc1 (stereo unspecified)	75.4
O=C(c1ncccn1)N1CCC[C@]2(C[C@@H](Oc3ncccc3F)CO2)C1	-2.17
O=C(NCC1CC1)c1cc(C2CC2)nc2onc(C3CCCNC3)c12 (stereo unspecified)	-3.11
Cc1nc(-c2c(C)noc2C)cc(C2CCN(CC(=O)N(C)C)CC2)n1	13.8
Cc1ncn(CCNC(=O)Nc2ccc(F)c(Cl)c2)c(=O)c1C	20.9
O=C(C1CC(c2ccccc2)=NO1)N1CCCCc2ccccc21 (stereo unspecified)	-15
O=C1N(c2ccsc2)CCC12CCCN(Cc1cccnc1)C2 (stereo unspecified)	-18.2

Compound	INHIBITION [%]
N#Cc1ccc(C(=O)N2CCn3cc(CN4CCCCC4)nc3C2)cc1	52
CCC(CNC(=O)CNC(C)=O)Oc1cccc(F)c1 (stereo unspecified)	51.7
N#Cc1cccc(CN2CC[C@@H]3CN(c4ncccn4)CCO[C@@H]3C2)c1	56.4
c1ccc(CCN2CCCC2c2ccnc(Nc3ncccn3)n2)cc1 (stereo unspecified)	11.8
CCC(C)C(=O)NS(=O)(=O)c1ccc(C#N)cc1C(F)(F)F (stereo unspecified)	9.54
O=C(c1cn(-c2ccccc2)nn1)N1CCOCC(O)C1 (stereo unspecified)	-28.1
CCOc1ccc(CN2CCC(c3[nH]ncc3C)C2)cc1CO (stereo unspecified)	14.65
O=C(NCc1ccco1)c1[nH]nc2c1CS(=O)(=O)CC2	48.2
O=C(c1cnccn1)N1CCCC(Cc2ccccn2)C1 (stereo unspecified)	31.8
Cc1nc(CN2CCN(c3ccc4nncn4n3)C(C)C2)oc1C (stereo unspecified)	7.27
CCCc1nc(CN(CC)Cc2ccc(S(C)(=O)=O)cc2)no1	-21.9
O=C(O)c1ccccc1CN1CCC2(Cc3ccccc3CNC2=O)C1 (stereo unspecified)	40
Cc1nn(C)cc1C(=O)N1CCCC(n2cncn2)C1 (stereo unspecified)	9.14
COc1ccc(-c2nnc(C(C)N3CCOC(C)(C)C3)o2)cc1 (stereo unspecified)	21.6
CC(=O)Nc1cc(C(C)(C)C)sc1C#N	-52.4
COc1ccc(C(C)NCc2cccs2)cc1Cn1cccn1 (stereo unspecified)	10.6
Cc1cccc(CNC(=O)Nc2ccn(CCN(C)C)n2)c1	-23.8
O=C(c1ccc[nH]1)N1C[C@H]2CN(Cc3cccc(F)c3)C(=O)[C@H]2C1	8.53
COc1ccc(CNC(=O)NCCc2nc(C)c(C)s2)cn1	31.2
O=C(c1cc(C2CCCCN2C(=O)C2CCC2)n[nH]1)N1CCOCC1 (stereo unspecified)	-22.6
COC[C@]1(O)CCN(c2cc(N3CCOCC3)ncn2)CC1(C)C	32.3
Cn1ccc(-c2cc(C(=O)N3CCCCC3)c3ccccn23)n1	49.4
c1cc(-c2ccc3c(c2)CCC32CCNCC2)ccn1	57.1
CCn1cc(CN2C[C@@H]3CCCN3C[C@@H]2CCSC)cn1	24.4

Compound	INHIBITION [%]
Cc1cccc(CN2CCCn3c(nnc3CN3CCCC3=O)C2)n1	24.8
CN(CCO)C[C@@H]1CN(C2CCN(c3ccccc3Cl)CC2)C[C@@H]1CO	55.2
COc1cc(CNC(C)Cn2cccn2)cc(Cl)c1OC (stereo unspecified)	-3.7
O=C1N(CCC2CCCCC2)CCCC1(O)CNCCc1ccccc1 (stereo unspecified)	56.9
Cc1oncc1C(=O)N1CC[C@H]2[C@@H]1CCC(=O)N2c1cccnc1	18.3
O=C(NC1CC1)C1CCc2nnc(-c3cccc(C(F)(F)F)c3)n21 (stereo unspecified)	17.6
Cc1cc(NC(=O)COC(=O)c2ccc(F)cc2Br)n(C)n1	34.1
CC(C)c1[nH]c2ncccc2c1CN1CCN(S(=O)(=O)N(C)C)CC1	-33.6
Cc1nc2sccn2c1C(=O)N1CCc2c(nc(N)[nH]c2=O)C1	-31.6
Cc1noc(C2(C)CCCN(C(=O)c3cnn(C)c3)C2)n1 (stereo unspecified)	24.4
CNc1nc2c(s1)C(=O)CN(C(=O)NCc1ccccc1)C2	42.9
Cc1cn[nH]c1C1CCCN1Cc1ccc(F)c(F)c1 (stereo unspecified)	15.5
CSCCC1c2nc[nH]c2CCN1Cc1ccccc1C(F)(F)F (stereo unspecified)	69.1
Nc1cccnc1N1CCC(C(F)(F)F)CC1	-22.5
CCOCCCNc1ncc(-c2onc(C)c2C)c(-c2ccco2)n1	27.465
Cc1cncc(C2CCCN(C(=O)c3cn(C)nc3C)C2)n1 (stereo unspecified)	36.7
CC1CN(Cc2cnn(C)c2)CCN1c1ccc2nncn2n1 (stereo unspecified)	10
Cc1ccc(CNc2nc(O)cc(C3CC(=O)N(C)C3)n2)cc1 (stereo unspecified)	-16.5
CCc1cnc(N)nc1NC(C)c1cnn(C)c1 (stereo unspecified)	17.8
Cc1cccc(N2CCC3(CCN(C(=O)c4cccnc4)CC3)C2)n1	19.5
COc1ccc(OCc2cc(C(=O)N3CCCCO3)n[nH]2)c(Cl)c1	-9.42
COC1COC2(CCN(Cc3ccccc3Cl)CC2)C1 (stereo unspecified)	-40.3
CCOc1ncnc2c1CCN(C(=O)c1ccncc1F)CC2	54.4
Cc1ccoc1C1=NNC(=CN2CCn3c(nnc3C3CC3)C2)O1	5.97

Compound	INHIBITION [%]
CN(C1CCN(c2ccccn2)CC1)S(=O)(=O)c1ccccc1F	21.5
Cc1ccc(C(=O)N2CCC3(CCN(Cc4ccccn4)C3=O)C2)cn1 (stereo unspecified)	22.5
Cn1cc(NC(=O)NC2CCCN(c3ccccc3Cl)C2=O)cn1 (stereo unspecified)	24.8
CN(c1ccncn1)C1CC2(CCN(C(=O)Cc3cccs3)C2)C1 (stereo unspecified)	51.5
O=C1NCC2(CCC(C(=O)N3CCCC(O)C3)CC2)Oc2ccccc21 (stereo unspecified)	8.72
CC1c2ncc(CN3CCN(C)CC3)n2CCN1Cc1cnn(C)c1 (stereo unspecified)	33.2
Cc1ccc(C(=O)N2Cc3c(CN4CCCCC4)nn(C)c3C2)cc1F	-31
CC(C)CCc1nc(CNCC2CN(C)CCO2)cs1 (stereo unspecified)	-21.9
CC(C)(N)C(=O)N1CCCC1c1cncc(Oc2ccccc2)n1 (stereo unspecified)	26.3
c1cncc(COCc2nnc3n2CCN(Cc2ccoc2)C3)c1	35.1
Cn1ccnc1C(=O)NCc1cc(=O)n2c(n1)CN(CC1CC1)CCC2	4.02
Cn1nc(-c2ccccc2)c(Cl)c1C(=O)O	46.1
CC(C)c1ccc(C(C)N2CCCN(C(N)=O)CC2)cc1 (stereo unspecified)	-18.7
Cn1ccnc1CN1CCCN(C(=O)c2ccc(Cl)o2)CC1	29.1
O=S(=O)(C1CC1)N1CCC2(COCc3cnc(-c4cccnc4)nc32)C1 (stereo unspecified)	32.1
NC(=O)c1cc(C2CCCN(CCc3ccc4c(c3)CCO4)C2)n[nH]1 (stereo unspecified)	74.3
Cc1ccc(CN2Cc3nnn(C)c3C(COCc3ccccc3)C2)s1 (stereo unspecified)	78.7
COc1cc(N2CC[C@@H]3[C@@H](CC2)OCCN3CC2CC2)ncn1	81
CC(C)Oc1ncc(C(=O)N2CCc3ccc(O)cc3C2)cc1Cl	77.1
Cc1ccsc1C(O)CNC(=O)Cc1ccc(F)cc1 (stereo unspecified)	56
CC1(c2ccccc2)CCCN(Cc2cncn2C2CC2)C1 (stereo unspecified)	50.7
Cc1ccccc1C(=O)NCc1ccc(N2CCNC(=O)C2)cc1	15.1
CN(C)C1COC2(CCN(Cc3ccc4c(c3)OCO4)CC2)C1 (stereo unspecified)	-50.4
CN1[C@@H]2CC[C@H]1CN(C(=O)c1nnc3n1CCCC3)CC2	-151

Compound	INHIBITION [%]
CS(=O)(=O)Nc1ccn(Cc2ccc(Cl)cc2)n1	58.2
CN1CCCN(c2cnn(Cc3ccncc3)c(=O)c2)CC1	54.8
CC(C)c1nc(CSc2nnc(-c3cccs3)n2CC(N)=O)no1	-49.7
COc1ncccc1C(=O)N1CCC2(CC1)CC(OC)CO2 (stereo unspecified)	25.8
CC(=O)c1cc2ncc(C(=O)NC3CCCC3)cc2[nH]1	8.52
Cc1cc(C)nc(CN(C)c2nc(C3CCCC3)nc3c2cnn3C)c1	0.87
CC(C1CCN(Cc2cnc(-c3cccs3)nc2)CC1)N(C)C (stereo unspecified)	18.8
CCn1nc(C)c(NC(=O)c2cc(NC(=O)C3CC3)n(C)n2)c1C	29.7
c1ccc(CN2CCCC(Cn3cncn3)C2)nc1 (stereo unspecified)	24
CCS(=O)(=O)NCCN(CCO)C1CCc2ccccc21 (stereo unspecified)	29.4
O=C(c1scc2c1OCCO2)N1CCOC(Cc2ccc(F)cc2)C1 (stereo unspecified)	0.72
CCC(CO)N(Cc1ccncc1)Cc1c[nH]nc1-c1ccc(F)cc1 (stereo unspecified)	57.6
Cc1nn(C)c(N(C)C)c1CNC(C)COc1ccc(F)cc1F (stereo unspecified)	-41.6
COc1ccc2c(c1)nc1n2[C@@H](CNCc2ccccc2)COC1	43.1
O=C(O)CCC(=O)N1CCN(CC2CC2)c2ncccc2C1	82
CCc1nc(CCNC(=O)Nc2cccc(C(=O)NC)c2C)cs1	-12.5
Cc1cc(CN(C)Cc2ncc(C(C)(C)C)o2)no1	-30.5
Cn1cc(CN2CCc3onc(COc4cccnc4)c3C2)cn1	7.11
CC(C)n1ccnc1CNC(=O)c1cccc(CCC(C)(C)O)c1	54.5
O=C(NCCN1CCOCC1)N(CCCO)C1CCCc2ccccc21 (stereo unspecified)	18.3
